Measured values published in PubChem BioAssay AID1159580 (chemical genetic matrix, 2015).
The campaign covered roughly 5,500 compounds. About 2,000 (36%) were called active. Not shown: some 18% with an inconclusive outcome. Cut-off read from the data, not from the text of the source: active = normalized growth mostly below about 0.91 (no sharp cut-off); inconclusive = no clear call, values can overlap the other calls; inactive = mostly above about 0.92. This is one part of the list.

Assay: chemical genetic growth profiling, strain panel (AID 1159580);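 note: tested at 20 µM; growth read once vehicle control cultures reached saturation at 30 °C; 1 = growth at the plate median or of vehicle wells; lower values mean less growth of the strain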
Conditions: growth OD

Measured: normalized growth

O=C(O)c1ccc(S(=O)(=O)N(Cl)Cl)cc1
inactive: S. cerevisiae deletion strains, locus YJR066W, strain TOR1, active compounds read low 0.916 | S. cerevisiae deletion strains, locus YKL009W, strain mrt4, active compounds read low 0.99 | S. cerevisiae deletion strains, locus YKL068W, active compounds read low 1 | S. cerevisiae deletion strains, locus YKL085W, strain MDH1 (second series), active compounds read low 1.01 | S. cerevisiae deletion strains, locus YKL085W, strain MDH1, active compounds read low 1.01 | S. cerevisiae deletion strains, locus YKL160W, strain elf1, active compounds read low 1.05 | S. cerevisiae deletion strains, locus YKL190W, strain CNB1, active compounds read low 1 | S. cerevisiae deletion strains, locus YKR001C, strain vps1, active compounds read low 1.02 | S. cerevisiae deletion strains, locus YKR026C, strain gcn3, active compounds read low 0.977 | S. cerevisiae deletion strains, locus YKR091W, strain srl3, active compounds read low 0.989 | S. cerevisiae deletion strains, locus YLL001W, strain dnm1, active compounds read low 1.03 | S. cerevisiae deletion strains, locus YLL026W, active compounds read low 0.976 | S. cerevisiae deletion strains, locus YLL041C, strain sdh2, active compounds read low 0.989 | S. cerevisiae deletion strains, locus YLR027C, strain aat2, active compounds read low 0.985 | S. cerevisiae deletion strains, locus YLR039C, strain RIC1, active compounds read low 0.985 | S. cerevisiae deletion strains, locus YLR058C, strain SHM2, active compounds read low 1.01 | S. cerevisiae deletion strains, locus YLR102C, strain apc9, active compounds read low 1.02 | S. cerevisiae deletion strains, locus YLR113W, strain HOG1, active compounds read low 0.961 | S. cerevisiae deletion strains, locus YLR221C, strain rsa3, active compounds read low 1.02 | S. cerevisiae deletion strains, locus YLR258W, strain gsy2, active compounds read low 0.994 | S. cerevisiae deletion strains, locus YLR262C, strain YPT6 (second series), active compounds read low 1 | S. cerevisiae deletion strains, locus YLR262C, strain YPT6, active compounds read low 0.995 | S. cerevisiae deletion strains, locus YLR268W, strain sec22, active compounds read low 1 | S. cerevisiae deletion strains, locus YLR320W, strain mms22, active compounds read low 1.05 | S. cerevisiae deletion strains, locus YLR330W, strain CHS5, active compounds read low 0.999 | S. cerevisiae deletion strains, locus YLR342W, strain FKS1 (second series), active compounds read low 0.993 | S. cerevisiae deletion strains, locus YLR342W, strain FKS1, active compounds read low 0.983 | S. cerevisiae deletion strains, locus YLR357W, strain rsc2, active compounds read low 1.01 | S. cerevisiae deletion strains, locus YLR370C, strain arc18, active compounds read low 0.974 | S. cerevisiae deletion strains, locus YLR371W, strain rom2, active compounds read low 1.01 | S. cerevisiae deletion strains, locus YLR384C, strain iki3, active compounds read low 0.988 | S. cerevisiae deletion strains, locus YLR418C, strain cdc73, active compounds read low 0.951 | S. cerevisiae deletion strains, locus YML016C, strain PPZ1, active compounds read low 1.01 | S. cerevisiae deletion strains, locus YML032C, strain rad52, active compounds read low 1.02 | S. cerevisiae deletion strains, locus YML120C, strain ndi1, active compounds read low 1.03 | S. cerevisiae deletion strains, locus YML124C, strain tub3, active compounds read low 1.03 | S. cerevisiae deletion strains, locus YMR058W, strain fet3, active compounds read low 0.983 | S. cerevisiae deletion strains, locus YMR078C, strain ctf18, active compounds read low 1.03 | S. cerevisiae deletion strains, locus YMR125W, strain sto1, active compounds read low 1.02 | S. cerevisiae deletion strains, locus YMR129W, active compounds read low 0.984 | S. cerevisiae deletion strains, locus YMR205C, strain PFK2, active compounds read low 1.04 | S. cerevisiae deletion strains, locus YMR223W, strain ubp8, active compounds read low 1.02 | S. cerevisiae deletion strains, locus YMR231W, strain pep5, active compounds read low 0.978 | S. cerevisiae deletion strains, locus YMR307W, strain GAS1, active compounds read low 0.964 | S. cerevisiae deletion strains, locus YNL067W, strain RPL9B, active compounds read low 1 | S. cerevisiae deletion strains, locus YNL071W, strain lat1, active compounds read low 0.998 | S. cerevisiae deletion strains, locus YNL128W, strain TEP1, active compounds read low 1.02 | S. cerevisiae deletion strains, locus YNL183C, strain NPR1, active compounds read low 0.926 | S. cerevisiae deletion strains, locus YNL209W, strain ssb2, active compounds read low 0.983 | S. cerevisiae deletion strains, locus YNL233W, strain BNI4, active compounds read low 0.997 | S. cerevisiae deletion strains, locus YNL248C, strain rpa49, active compounds read low 1.06 | S. cerevisiae deletion strains, locus YNL250W, strain rad50, active compounds read low 1.02 | S. cerevisiae deletion strains, locus YNL271C, strain bni1, active compounds read low 1.03 | S. cerevisiae deletion strains, locus YNL298W, strain CLA4, active compounds read low 1.05 | S. cerevisiae deletion strains, locus YNL307C, strain MCK1, active compounds read low 1.01 | S. cerevisiae deletion strains, locus YNL322C, strain KRE1 (second series), active compounds read low 0.992 | S. cerevisiae deletion strains, locus YNR049C, strain mso1, active compounds read low 0.975 | S. cerevisiae deletion strains, locus YNR052C, strain pop2, active compounds read low 1.01 | S. cerevisiae deletion strains, locus YOL006C, strain TOP1, active compounds read low 1.01 | S. cerevisiae deletion strains, locus YOL012C, strain htz1 2.24 | S. cerevisiae deletion strains, locus YOL147C, strain pex11, active compounds read low 1.02 | S. cerevisiae deletion strains, locus YOR001W, strain rrp6, active compounds read low 0.944 | S. cerevisiae deletion strains, locus YOR061W, strain CKA2, active compounds read low 1.01 | S. cerevisiae deletion strains, locus YOR069W, strain VPS5, active compounds read low 0.998 | S. cerevisiae deletion strains, locus YOR070C, strain gyp1, active compounds read low 0.967 | S. cerevisiae deletion strains, locus YOR080W, strain dia2, active compounds read low 0.969 | S. cerevisiae deletion strains, locus YOR083W, strain WHI5, active compounds read low 1.05 | S. cerevisiae deletion strains, locus YOR106W, strain vam3, active compounds read low 1.06 | S. cerevisiae deletion strains, locus YOR136W, strain idh2, active compounds read low 1.02 | S. cerevisiae deletion strains, locus YOR144C, strain elg1, active compounds read low 1.02 | S. cerevisiae deletion strains, locus YOR184W, strain ser1, active compounds read low 0.992 | S. cerevisiae deletion strains, locus YOR231W, strain MKK1, active compounds read low 0.971 | S. cerevisiae deletion strains, locus YOR265W, strain rbl2, active compounds read low 0.981 | S. cerevisiae deletion strains, locus YOR270C, strain vph1, active compounds read low 1.01 | S. cerevisiae deletion strains, locus YOR290C, strain snf2, active compounds read low 1 | S. cerevisiae deletion strains, locus YOR316C, strain cot1, active compounds read low 1.02 | S. cerevisiae deletion strains, locus YPL051W, strain arl3, active compounds read low 1.02 | S. cerevisiae deletion strains, locus YPL055C, strain LGE1, active compounds read low 0.979 | S. cerevisiae deletion strains, locus YPL078C, strain atp4, active compounds read low 1.05 | S. cerevisiae deletion strains, locus YPL106C, strain sse1, active compounds read low 0.985 | S. cerevisiae deletion strains, locus YPL240C, strain hsp82, active compounds read low 0.989 | S. cerevisiae deletion strains, locus YPL241C, strain CIN2, active compounds read low 1 | S. cerevisiae deletion strains, locus YPL256C, strain CLN2, active compounds read low 0.97 | S. cerevisiae deletion strains, locus YPR119W, strain clb2, active compounds read low 1.02 | S. cerevisiae deletion strains, locus YPR141C, strain kar3, active compounds read low 1.02 | S. cerevisiae deletion strains, locus YPR163C, strain tif3, active compounds read low 1.04 | S. cerevisiae deletion strains, locus YPR167C, strain met16, active compounds read low 1.02 | S. cerevisiae deletion strains, strain wtn01, active compounds read low 1.01 | S. cerevisiae strains, strain wild type, active compounds read low 1
